Screening data as filed in PubChem.
A selection: hits, their analogues and other compounds. The true share with any hit is near 4%.
GRP78 ERSR act = qHTS for Inducers of the Endoplasmic Reticulum Stress Response (ERSR) in Human Glioma: qHTS; U87-MG GRP78 promoter luciferase reporter, 16 h; Potency, µM, without a hit: at the top dose activation, most hits filed as activators; 420,000 tested, 0.02% active; active means well fitted activation curve with a large enough effect; further: potency means the concentration at half of the fitted maximal effect; series mostly up to about 76 µM; % of control where 0% means no effect; nearly all actives have a fitted effect of over 35% in size
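ERSR induction read as luciferase luminescence (Bright-Glo, 10 min at room temperature) in stably transfected human U87-MG glioma cells exposed to compounds for 16 h, using GRP78 as sensor.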
D1 ag = Allosteric Agonists of the Human D1 Dopamine Receptor: qHTS; HEK293 T-REx D1 cells, calcium flux, agonist mode; activation, % at 2 µM; 360,000 tested, 1% active; AID 504660, 2011; further: 0% is about no effect
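Agonism was scored from calcium flux recorded over 180 s (1 read/s) after pintool compound addition, following a 10-cycle baseline. Cells were inducible force-coupled HEK293 TREx D1, plated overnight at 30 C and loaded with no-wash calcium dye.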
D1 antagonist = Antagonist of Human D 1 Dopamine Receptor: qHTS; D(1A) dopamine receptor (Homo sapiens), P21728; HEK293 TREx D1 cells, calcium flux, dopamine EC80; active compounds read low; activity change, negative = inhibition, % at 10 µM; 360,000 tested, 3.2% active; AID 504652, 2011; in the data active means activity change below about -30%; further: on the % scale 0 is the no-effect control and ±100 the full control effect
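Compound effects on dopamine-evoked calcium signalling were measured in tetracycline-induced HEK293 Trex D1 cells. Dopamine at EC80 followed a 180 s compound pre-read, and fluorescence was tracked kinetically for 180 s more.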
TRHR PAM = qHTS for Small Molecule Agonists and Allosteric Enhancers of Human TRH Receptor: Primary Screen for Enhancers; TRHR cells, fluo-8 calcium fluorescence, EC20 TRH enhancement; Thyrotropin-releasing hormone receptor (Homo sapiens), P34981; AID 493056, 2011; 360,000 tested, 0.66% active; enhancement, % at 2 µM; in the data active means enhancement above about 30%; further: 0% is about no effect
Target sequence (P34981 whole entry, looked up): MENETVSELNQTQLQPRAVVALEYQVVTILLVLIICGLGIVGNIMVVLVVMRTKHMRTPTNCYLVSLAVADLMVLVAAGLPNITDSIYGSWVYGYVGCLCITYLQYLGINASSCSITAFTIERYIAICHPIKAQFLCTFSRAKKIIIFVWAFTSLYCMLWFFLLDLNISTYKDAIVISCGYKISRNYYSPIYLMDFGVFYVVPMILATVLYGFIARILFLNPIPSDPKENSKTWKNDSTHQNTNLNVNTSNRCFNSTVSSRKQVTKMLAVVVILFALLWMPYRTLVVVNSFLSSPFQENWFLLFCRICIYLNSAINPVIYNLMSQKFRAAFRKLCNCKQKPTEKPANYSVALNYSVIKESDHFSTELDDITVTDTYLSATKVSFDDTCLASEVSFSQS
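Enhancer read-out: after compound pinning and an initial kinetic agonist-mode read, an EC20 of TRH (10 nM final) was injected and fluo-8 calcium signal (Ex 480/Em 530) followed at 1 s/cycle for 100 cycles in TRHR-expressing cells.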
TRHR ag = qHTS for Small Molecule Agonists and Allosteric Enhancers of Human TRH Receptor: Primary Screen for Agonists; Thyrotropin-releasing hormone receptor (Homo sapiens), P34981; activation, % at 2 µM; TRHR cells, calcium flux fluo-8, FDSS agonist mode; 360,000 tested, 0.18% active; further: 0% is about no effect
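Agonist-mode FDSS calcium read (Ex 480/Em 530, 1 s cycles) in 1536-well TRHR cells with fluo-8 dye, after 10-cycle baseline and 23 nL compound addition; TRH at EC20 (10 nM final) added afterwards for the enhancer phase.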
D1 PAM = Potentiators of Human D1 Dopamine Receptor: qHTS; 360,000 tested, 0.036% active; potentiation, % at 10 µM; HEK293 TREx D1 cells, calcium flux, dopamine EC20 potentiation; in the data active means potentiation above about 30%; further: 0% is about no effect
Active calls of the source: *; . = no result shown; ! = not confirmed by another sample. Unless noted, no stated cut-off is given here; in the data, active means activation above about 30%; inactive means the rest.

SMILES	GRP78 ERSR act	D1 ag	D1 antagonist	TRHR PAM	TRHR ag	D1 PAM
O=C(COC(=O)Cc1ccc(Cl)cc1)NCCc1ccccc1	-5%	8	-6	-1	0	.
Cc1nc2scc(C)n2c(=O)c1S(=O)(=O)N1CCN(c2ccccc2)CC1	-5%	-4	-4	-1	0	-3
CCOc1ccc(S(=O)(=O)Nc2ccc(C(=O)N3CC(C)OC(C)C3)cc2)cc1 (stereo unspecified)	-2%	31*	2	3	4	4
COc1ccc(CNC[C@@H](CCCCN(C)Cc2ccc(OC)cc2)N2C[C@H](c3ccccc3)N(CCc3ccc(Cl)c(Cl)c3)C(=O)C2=O)cc1	-11%	39*	126	7	0	0
COc1ccc(N2C(=O)NC(NS(=O)(=O)c3ccc(NC(C)=O)cc3)(C(F)(F)F)C2=O)cc1 (stereo unspecified)	-4%	-2	-51*!	-2	0	-9
C=C1C(=O)C=C2CN(C(=O)c3ccccc3)[C@@](Cc3ccc(F)cc3)(C(=O)OC)[C@@H]12	-12%	90*	-35*	0	17	5
COc1ccc(S(=O)(=O)NCCc2cn3ccsc3n2)cc1OC	-2%	0	6	0	0	-3
O=C(c1ccc(S(=O)(=O)N2CCCCCC2)cc1)N1CCCC(C(F)(F)F)C1 (stereo unspecified)	-1%	5	13	-4	0	-4
Cc1ccc(S(=O)(=O)Nc2cc(C)on2)cc1	-4%	2	2	-6	-1	0
COc1cc(CNC2CCCC2)cc(Cl)c1OCc1ccc(F)cc1	-6%	32*	4	-6	3	-6
COc1cc(C2CC(=O)Oc3ccc(O)cc32)cc(OC)c1OC (stereo unspecified)	50µM*	.	.	.	.	.
Cc1ccc(Cl)cc1Nc1nn2c(=O)c3ccc(C(=O)NC(C)c4ccccc4)cc3nc2s1 (stereo unspecified)	-3%	0	-54*	17	-1	2
O=C(/C=C/Nc1ccc(F)c(Cl)c1)c1ccco1	-6%	8	-37*	7	0	19
O=C(Nc1cccc(C(F)(F)F)c1)c1ccc(Cn2cc(Br)cn2)o1	6%	34*	-31*	-8	5	-5
COc1ccc(N(C)S(=O)(=O)c2cccc(C(=O)NCc3ccc(C)cc3)c2)cc1	-4%	4	-32*	-20	0	-5
O=C(c1ccc2c(c1)CCN2S(=O)(=O)c1ccccc1)N1CCN(c2ccccc2)CC1	0%	1	1	33*	0	-5
CCOC(=O)c1c(S(=O)(=O)N2CCC(C(=O)N3CCN(c4cc(C)ccc4C)CC3)CC2)c(C)n(C)c1C	-3%	0	-92*	1	-1	-2
CCN(CC)C(=O)NC1CC2CCCC(C1)N2Cc1ccccc1 (stereo unspecified)	-5%	0	-8	1	0	0
c1cncc(-c2nc(NCc3cccs3)c3ccccc3n2)c1	-5%	3	-3	2	2	-4
CCc1c(C)sc(NC(=O)c2cc(C)on2)c1C#N	0%	5	28	5	1	-3
COc1ccc(C(O)c2nccc3cc(OC)c(OC)cc23)cc1OC (stereo unspecified)	-4%	3	9	-4	0	-2
CCCn1c(-c2cccc(Br)c2)nc2ccccc21	0%	1	-35*	3	-3	-3
O=Nc1c(O)[nH]c2c(Cl)c(Cl)ccc12	-3%	.	.	.	.	.
COc1cccc(-c2ccnc(-n3ncc(C(=O)NCc4cccnc4)c3C3CC3)n2)c1	-1%	.	.	.	.	.
CCOC(=O)Cc1csc(NC(=O)Nc2ccc(Cl)cc2)n1	-2%	19	-20	-9	1	-4
SMILES	GRP78 ERSR act	D1 ag	D1 antagonist	TRHR PAM	TRHR ag	D1 PAM
CN(C)c1cccc(C(=O)N(C)C2CCCN(Cc3ccccc3F)C2)c1 (stereo unspecified)	-3%	1	-5	31*	0	2
COc1ccc(NC(=O)CN(C)C(=O)COc2ccccc2Cc2ccccc2)cc1	-4%	5	-11	-1	0	-4
Cc1ccccc1NCC(=O)N/N=C/c1ccc([N+](=O)[O-])cc1	0%	3	-43*	17	-1	0
COc1ccc(OC(F)(F)F)cc1CC1(C)C(=O)Nc2ccc(-c3ccsc3)cc21 (stereo unspecified)	-12%	.	.	.	.	.
Cc1nc2n(c(=O)c1CCN1CCC(c3noc4cc(F)ccc34)CC1)CCCC2	-1%	.	-75*	-2	-1	.
CC1=C(C(=O)N2CCOCC2)CC(CC(=O)NCCCCc2ccccc2)C(=O)N1Cc1ccc(C(C)(C)C)cc1 (stereo unspecified)	-2%	.	.	.	.	.
CCCOc1ccc(C(=O)NNC(=S)NC(C)=O)cc1	3%	1	-34*	-2	0	0
CN(C)CCCN(C(=O)c1ccc2c(c1)OCCO2)c1nc2cc3c(cc2s1)OCO3	-2%	6	1	6	1	-5
Oc1ccccc1C1=Nc2ncnn2C(c2ccc(F)cc2)C1 (stereo unspecified)	-4%	0	-42*	-1	0	-5
Cc1c(/C=N/NC(=O)c2ccc3c(c2)OCO3)cnn1C	2%	2	5	15	0	-2
CC(C)=CCC/C(C)=C/CO/N=C1/C[C@@H](O)[C@@H](O)[C@@H]2[C@@H]3C(=O)N(C4CCCCC4)C(=O)[C@H]3CC[C@H]12	-7%	.	.	.	.	.
CCCc1c(C(=O)N/N=C/c2ccc3c(c2)OCO3)nnn1-c1nonc1N	-2%	.	.	.	.	.
Cc1oc2c(c1C(=O)Nc1ccc(OC(F)(F)F)cc1)C1=NCCN1C=N2	-1%	8	2	-3	1	-5
O=C(Nn1c(C2CCCCC2)nc2ccccc2c1=O)c1ccc([N+](=O)[O-])cc1Cl	-5%	2	-15	-7	0	-3
COc1cc(C=O)ccc1OCCOc1ccccc1[N+](=O)[O-]	5%	5	-37*	14	1	-4
CC(=O)c1c(C)[nH]c(C(=O)Nc2cccc(S(=O)(=O)N(C)c3ccccc3)c2)c1C	-6%	7	-44*	-4	0	-5
CCCCOc1ccc(C(=O)NCC(=O)NCCOc2ccc(C)cc2)cc1	-4%	2	19	32*	-1	0
COC(=O)c1sccc1S(=O)(=O)NC(C)c1cnn(-c2ccc(OC)cc2)c1C (stereo unspecified)	-5%	3	-50*	-1	0	1
